# According to ChEMBL document CHEMBL1157539, “Thousands of chemical starting points for antimalarial lead identification” (Nature, 2010):
# Several values for one entry are separate records, joined by “and”; a condition that tells them apart may be missing. Identical values can stand only once.
# Test system: Plasmodium falciparum
# Assay: GSK_TCMDC: Inhibition of Plasmodium falciparum Dd2 in whole red blood cells, using parasite LDH activity as an index of growth. Test compounds present at 2uM
# Assay type: functional
row,SMILES,Inhibition
1,CC[C@H]1CN2CC[C@@H]1C[C@H]2[C@H](O)c1cc(N2CCCC(C)(C)C2)nc2ccc(OC)cc12,72%
2,O=C(/C=C/c1cccc(Cl)c1)NC1CCC(CN2CCC(c3c[nH]c4ccccc34)CC2)CC1 (stereo not drawn),82% and 55%
3,O=C(Nc1ccc(Cl)c(Cl)c1)N1CCC(CN2CCC(c3c[nH]c4ccccc34)CC2)CC1,69%
4,Cc1cccc(C(=O)Nc2ccnc(N(C)C3CCN(Cc4cccc(O)c4)CC3)c2)c1.O=C(O)C(F)(F)F,62%
5,O=C(/C=C/c1ccc(Cl)c(Cl)c1)NC1CCC(N2CCC(c3c[nH]c4ccccc34)CC2)CC1 (stereo not drawn),69%
6,COc1cccc(C(=O)C2CC2CN2CC=C(c3c[nH]c4ccc(OC)nc34)CC2)c1 (stereo not drawn),89%
7,CC(C)n1ncc2c(C(=O)Nc3ccc(C#N)c(Cl)c3)cc(C3CC3)nc21,15%
8,CNCCN(C)C(=O)Oc1c(Cl)c(C)nc(C)c1-c1ccc(Oc2ccc(OC(F)(F)F)cc2)cc1.Cl,96%
9,C[C@@H]1C[C@@H]([C@H](O)CC2CC(=O)NC(=O)C2)C(=O)[C@@H](C)C1 [CYCLOHEXIMIDE],87%
10,COc1cc(C(=O)NC2CCC(CN3CCC(c4c[nH]c5ccccc45)CC3)CC2)cc(Cl)n1 (stereo not drawn),45%
11,CC(Cc1ccc(OCCCCOc2ccccc2)cc1)NCCCn1ccnc1 (stereo not drawn),100%
12,Cl.O=C(CC1CCCC1)N(CC1CCN(Cc2ccc(C(F)(F)F)cc2)CC1)c1ccc(N2CCOCC2)c(F)c1,97%
13,O=C(NC1CCC(CN2CCC(c3c[nH]c4ccccc34)CC2)CC1)c1cc2ccccc2s1 (stereo not drawn),68% and 43%
